Data on 24 molecules can be found in PubChem BioAssay (Tox21).

Assay [1] can be described thus: qHTS assay to identify small molecule antagonists of the thyroid receptor (TR) signaling pathway (AID 743065). Further: nearly all actives have a fitted effect of over 55% in size. Further: potency means the concentration at half of the fitted maximal effect. On activity, negative = inhibition: series mostly up to about 70 µM. The essentials: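 Antagonism measured as loss of luciferase signal in GH3 cells stably carrying a TRE-luciferase reporter, co-treated with compound and T3 (1 nM final) for 23.5 h at 37 C. Viability was read in the same well by CellTiter-Fluor.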
For assay [2], the system named is thyroid hormone receptor (rat, GH3 cells). The experiment in a line: qHTS assay to identify small molecule agonists of the thyroid receptor (TR) signaling pathway (AID 743066; calls by dose curve). (In general: Quantitative high-throughput screening tests each substance at several concentrations.)
For assay [3], the target named is Estrogen receptor (Homo sapiens) (UniProt P03372). The experiment in a line: qHTS assay to identify small molecule antagonists of the estrogen receptor alpha (ER-alpha) signaling pathway (AID 743069; active means well fitted curve in the direction sought with a large enough effect in the signal ratio in the repeat runs, not every such curve was filed as active; inconclusive means weak or mixed curves, or effect the other way; inactive means no such curve, though single readings can be large or run the other way; the % refers to the signal ratio; further: potency means the concentration at half of the fitted maximal effect). The procedure, abridged: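 Compound effects are measured against 17beta-estradiol stimulation in HEK293 cells with a UAS-controlled beta-lactamase reporter for ER-alpha. Exposure lasts 18 hr at 37C; LiveBLAzer B/G FRET substrate follows for 2 hr at room temperature.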
Sequence of Estrogen receptor (Homo sapiens) (P03372 whole entry, looked up): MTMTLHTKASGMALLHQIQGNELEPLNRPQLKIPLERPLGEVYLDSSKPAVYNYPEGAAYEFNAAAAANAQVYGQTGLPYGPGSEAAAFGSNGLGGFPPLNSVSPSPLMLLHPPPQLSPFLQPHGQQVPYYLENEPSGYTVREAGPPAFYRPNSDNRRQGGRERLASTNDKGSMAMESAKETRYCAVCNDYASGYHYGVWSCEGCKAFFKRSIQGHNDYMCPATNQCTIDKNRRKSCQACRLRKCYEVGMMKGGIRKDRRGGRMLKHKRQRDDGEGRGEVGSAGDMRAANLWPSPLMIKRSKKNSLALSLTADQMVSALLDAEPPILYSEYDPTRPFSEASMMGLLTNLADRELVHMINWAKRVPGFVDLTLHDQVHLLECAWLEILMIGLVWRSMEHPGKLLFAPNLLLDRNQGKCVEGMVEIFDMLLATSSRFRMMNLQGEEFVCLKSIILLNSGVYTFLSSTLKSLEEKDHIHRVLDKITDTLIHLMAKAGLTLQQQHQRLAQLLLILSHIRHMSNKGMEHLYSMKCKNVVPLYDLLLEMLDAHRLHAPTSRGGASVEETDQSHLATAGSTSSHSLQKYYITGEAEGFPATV

Assay [4] can be described thus: qHTS assay to identify small molecule antagonists of the estrogen receptor alpha (ER-alpha) signaling pathway - cell viability counter screen (AID 743074; calls by dose curve;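 further: HEK293 cells carrying ER-alpha-UAS-bla reporter stimulated with 17beta-estradiol; nearly all actives have a fitted effect of over 45% in size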).
Assay [5] deals with Estrogen receptor (Homo sapiens) (UniProt P03372). The experiment in a line: qHTS assay to identify small molecule agonists of the estrogen receptor alpha (ER-alpha) signaling pathway (AID 743075; calls by dose curve).
The target is the same in assay [6]. Nature of the assay: qHTS assay to identify small molecule agonists of the estrogen receptor alpha (ER-alpha) signaling pathway using the BG1 cell line (AID 743079). Further: nearly all actives have a fitted effect of over 20% in size. Further: potency means the concentration at half of the fitted maximal effect.
Assay [7] in a line: qHTS assay to identify small molecule antagonists of the estrogen receptor alpha (ER-alpha) signaling pathway using the BG1 cell line - cell viability counter screen (AID 743081).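 Further: compound given together with 17beta-estradiol as the ER stimulus; series mostly up to about 70 µM; nearly all actives have a fitted effect of over 45% in size.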
The next assay deals with Aromatase (Homo sapiens) (UniProt P11511). The experiment in a line: qHTS assay to identify aromatase inhibitors (AID 743083). Further: nearly all actives have a fitted effect of over 55% in size. Further: potency means the concentration at half of the fitted maximal effect. On activity, negative = inhibition: series mostly up to about 70 µM.
Sequence of Aromatase (Homo sapiens) (P11511 whole entry, looked up): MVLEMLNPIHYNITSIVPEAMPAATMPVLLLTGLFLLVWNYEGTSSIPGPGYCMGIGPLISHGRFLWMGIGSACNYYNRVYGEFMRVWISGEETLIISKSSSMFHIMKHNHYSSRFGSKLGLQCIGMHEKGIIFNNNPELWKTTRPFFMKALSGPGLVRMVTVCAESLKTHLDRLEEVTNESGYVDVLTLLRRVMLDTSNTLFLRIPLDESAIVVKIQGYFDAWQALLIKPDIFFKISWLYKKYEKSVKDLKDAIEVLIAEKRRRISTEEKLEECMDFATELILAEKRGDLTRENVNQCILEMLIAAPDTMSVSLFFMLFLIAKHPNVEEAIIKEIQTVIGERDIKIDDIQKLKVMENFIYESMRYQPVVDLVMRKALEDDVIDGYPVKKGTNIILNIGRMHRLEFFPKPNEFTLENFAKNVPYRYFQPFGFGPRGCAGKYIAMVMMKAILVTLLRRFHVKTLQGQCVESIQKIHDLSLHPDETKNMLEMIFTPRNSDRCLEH
The nature of assay [8]: qHTS assay to identify small molecule antagonists of the thyroid receptor (TR) signaling pathway - cell viability counter screen (AID 743064). Further: nearly all actives have a fitted effect of over 50% in size. The essentials: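 In rat pituitary GH3.TRE-Luc reporter cells co-exposed to compound and 1 nM T3 for 23.5 h, cytotoxicity was assessed with CellTiter-Fluor in the same wells, read by fluorescence.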
Assay [9] in a line: qHTS assay to identify small molecule antagonists of the estrogen receptor alpha (ER-alpha) signaling pathway using the BG1 cell line (AID 743080; calls by dose curve;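 further: BG1 cells stimulated with 17beta-estradiol alongside compound; series mostly up to about 70 µM; nearly all actives have a fitted effect of over 25% in size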). The procedure, abridged:
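Luciferase inhibition measured with ONE-Glo after 30 min at RT in BG1Luc4E2 cells given test compounds and 17beta-estradiol for 21.5 h at 37 C; CellTiter-Fluor viability read in the same wells beforehand.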

Where “and” joins values, the source holds several entries; their conditions need not be identical. Equal values may be shown once. Values without a mark were called inactive. Calls of active or inactive are those of the source. Unless noted, the call rests on the fitted dose curve; in most records, active means well fitted curve in the direction sought with a large enough effect in the repeat runs; inconclusive means weak or mixed curves; inactive means no such curve, though single readings can be large; an effect the other way counts as inactive or inconclusive.
On the % scale 0 is the no-effect control and ±100 the full control effect.

With `CCOC(=O)c1cncn1C(C)c1ccccc1` (centres undefined), the Potency result in assay [1], in assay [2], in [3], in assay [4], in assay [5] and in [6] was “inactive” throughout. In addition, the Potency entry (in assay [7]; with Aromatase (Homo sapiens)) was “inactive” throughout.
`CN1CC[C@]23c4c5ccc(O)c4O[C@H]2[C@@H](O)C=C[C@H]3[C@H]1C5`: the Potency entry (in [8]; in assay [2]; in assay [4]; in assay [9]; in assay [7]; in the assay with Aromatase (Homo sapiens)) was “inactive” throughout.
On to `C[C@]12CC[C@H]3[C@@H](CCC4=CC(=O)CC[C@@H]43)[C@@H]1CC[C@@H]2OC(=O)CCc1ccccc1`, for which the Potency result in [8], in assay [2] and in [4] was “inactive” in each case.
For the molecule `CN1CC[C@]23c4c5ccc(O)c4O[C@H]2[C@@H](O)CC[C@H]3[C@H]1C5`, the Potency entry in assay [1], in [2], in assay [3], in assay [4], in assay [5] and in assay [6] was “inactive” each time. Moreover, the Potency entry (in [9]; in [7]; in the assay with Aromatase (Homo sapiens)) was “inactive” throughout.
Turning to `CCCC[N+](CCCC)(CCCC)CCCC`, the Potency result in assay [1], in assay [2], in assay [3], in assay [4], in assay [5] and in [6] was “inactive” in each case. Besides, the Potency result (in [9]; in assay [7]; with Aromatase (Homo sapiens)) was “inactive” each time.
On to `O=P(OCC(Br)CBr)(OCC(Br)CBr)OCC(Br)CBr` (centres undefined), for which the Potency in assay [1] was 27.7 µM (active) and 23.1 µM (active); in [3] it was 62.5 µM [inconclusive] (active) and 46.5 µM [inconclusive] (active); in the assay with Aromatase (Homo sapiens), 61.9 µM (active). In addition, the Potency entry in [2], in assay [4], in assay [5], in [6], in assay [9] and in [7] was “inactive” in each case.
On to `C=CC(=O)OCC`, for which the Potency result in assay [1], in assay [2], in assay [3], in assay [4], in [5] and in assay [6] was “inactive” throughout. For the same molecule, the Potency entry (in [9]; in assay [7]; with Aromatase (Homo sapiens)) was “inactive” throughout.
As to `CCCBr`, the Potency result in assay [1], in [2], in [3], in assay [4], in [5] and in assay [6] was “inactive” each time. The Potency entry (in [7]; with Aromatase (Homo sapiens)) was “inactive” each time.
`COC(=O)Cc1ccccc1`: the Potency entry in assay [8], in assay [3], in assay [4], in [5], in [6] and in assay [7] was “inactive” in each case. For the same molecule, the Potency entry in the assay with Aromatase (Homo sapiens) is “inactive”.
Regarding `CCCCCCCCCCCCCCCl`, the Potency result in [1], in assay [2], in assay [3], in [4], in assay [5] and in [6] was “inactive” each time. The Potency entry (in assay [9]; in [7]; with Aromatase (Homo sapiens)) was “inactive” each time.
Consider `COc1ccc(C(=O)c2c(C)n(CCN3CCOCC3)c3ccccc23)cc1`, for which the Potency entry (in assay [8]; in assay [2]; in assay [4]; with Aromatase (Homo sapiens)) was “inactive” each time.
Take `CCC(C)(C)O`: the Potency entry in assay [1], in assay [2], in [3], in [4], in assay [5] and in assay [6] was “inactive” throughout. In addition, the Potency result (in assay [9]; in assay [7]; with Aromatase (Homo sapiens)) was “inactive” each time.
For `CNC(=O)Oc1cccc(N=CN(C)C)c1`, the Potency entry in [8], in assay [2], in assay [4], in [5], in [6] and in [7] was “inactive” in each case. Also, in the assay with Aromatase (Homo sapiens), the Potency entry is “inactive”.
As to `CN(C1CCCCC1)C1CCCCC1`, the Potency entry in assay [1], in assay [2], in assay [3], in assay [4], in assay [5] and in [6] was “inactive” in each case. The Potency entry (in [9]; in assay [7]; in the assay with Aromatase (Homo sapiens)) was “inactive” each time.
Consider `CCOP(=O)(SC(C)CC)N1CCSC1=O` (centres undefined), for which the Potency entry (in assay [8]; in assay [4]; in assay [7]; with Aromatase (Homo sapiens)) was “inactive” throughout.
As to `CCC1(CC)C(=O)NC(=O)NC1=O`, the Potency result in assay [1], in [2], in [3], in assay [4], in assay [5] and in assay [6] was “inactive” throughout. In addition, the Potency result (in assay [9]; in [7]; with Aromatase (Homo sapiens)) was “inactive” throughout.
`C[N+](C)(C)CC1CO1` (centres undefined): the Potency result in assay [1], in [2], in [3], in [4], in [5] and in assay [6] was “inactive” throughout. Moreover, the Potency entry (in [7]; in the assay with Aromatase (Homo sapiens)) was “inactive” throughout.
Turning to `NC(=O)CF`, the Potency result in assay [1], in assay [2], in [3], in assay [4], in [5] and in [6] was “inactive” throughout. Moreover, the Potency result (in assay [9]; in [7]; with Aromatase (Homo sapiens)) was “inactive” throughout.
On to `NC(=S)c1c(Cl)cccc1Cl`, for which the Potency result in assay [8], in assay [3], in assay [4], in [5], in assay [6] and in assay [9] was “inactive” in each case. Moreover, the Potency result (in assay [7]; with Aromatase (Homo sapiens)) was “inactive” throughout.
As for `SCc1ccccc1`, the Potency result in assay [1], in assay [2], in assay [3], in assay [4], in [5] and in assay [9] was “inactive” in each case. The Potency entry (in assay [7]; with Aromatase (Homo sapiens)) was “inactive” each time. In assay [6], the Potency is 62.9 µM (active).
For `CCN(C(C)=O)c1cccc(-c2ccnc3c(C#N)cnn23)c1`, the Potency entry in [1], in [2], in assay [3], in assay [4], in [5] and in [6] was “inactive” throughout. Besides, the Potency entry (in assay [7]; with Aromatase (Homo sapiens)) was “inactive” throughout.
Consider `CCC(C)Cl` (centres undefined), for which the Potency entry in [1], in [2], in [3], in assay [4], in assay [5] and in [6] was “inactive” in each case. In addition, the Potency entry (in assay [9]; in assay [7]; with Aromatase (Homo sapiens)) was “inactive” each time.
As for `CCOC(=O)NC(O)C(Cl)(Cl)Cl` (centres undefined), the Potency result in assay [1], in [2], in assay [3], in assay [4], in [5] and in assay [6] was “inactive” throughout. Moreover, the Potency entry (in assay [9]; in assay [7]; with Aromatase (Homo sapiens)) was “inactive” throughout.
With `CCCCCCCCCCCCN=C(N)N`, the activity change, negative = cytotoxic in assay [8] was -13.9% [at 3.79 µM]. For the same molecule, the activation in [2] is -1.59% [at 3.63 µM]. In assay [9], the activity change, negative = inhibition is -30.4% [at 3.79 µM]. Also, in [7], the activity change, negative = cytotoxicity was -12.7% [at 3.79 µM]. In the assay with Aromatase (Homo sapiens), the activity, negative = inhibition is -1.41% [at 3.79 µM].
